IMPase Li inh – IMPase inhibition in cells with lithium potentiation. CHO-M1 cells, IP1 TR-FRET (IP-One), carbachol + lithium. Potency, µM (doses to about 59.4 µM), hits mostly inhibitors. hit rate 0.35% among 210,000. AID 1457;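 note: IP1 builds up when IMPase is blocked and the TR-FRET signal falls; nearly all actives have a fitted effect of over 50% in size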
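Readout is a homogeneous TR-FRET IP1 immunoassay (Ex 320, Em 665 and 620), where raised cytosolic IP1 lowers signal. Cells were CHO-M1 treated 30 min at 37C with test compounds plus a little lithium; AC50 values came from Hill-equation fitting.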
LMNA splice mod – LMNA splicing modulation; HeLa LMNA splicing GFP/RFP minigene ratio, 48 h; Potency, µM (series often up to 46.1 µM), usual class: inhibitors; hit rate 0.01% among 200,000; active = well fitted inhibition curve with a large enough effect in the signal ratio, with a control signal flat, not every such curve was filed as active; inconclusive = small, poorly fitted or top-dose-only effect, or effect the other way, or a change in a side signal; the % refers to the signal ratio
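Read-out is the ratio of GFP to DsRed2 object intensity, acquired by 488 nm laser-scanning cytometry on HeLa lamin A-EGFP minigene reporter cells. Compound incubation 48 hrs at 37 °C in Opti-MEM with 2% FBS; DMSO 0.5% final.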
ALDH1A1 inh – inhibitors of human aldehyde dehydrogenase 1A1; P00352; Purified ALDH1A1, NADH fluorescence, propionaldehyde substrate; Potency, µM (top dose mostly 75.3 µM), most hits filed as inhibitors; hit rate 7.3% among 220,000; active = well fitted inhibition curve with a large enough effect, not every such curve was filed as active; inconclusive = small, poorly fitted or top-dose-only effect, or another doubt; inactive = no such curve, though single readings can be large or run the other way
Target sequence (P00352 whole entry, looked up): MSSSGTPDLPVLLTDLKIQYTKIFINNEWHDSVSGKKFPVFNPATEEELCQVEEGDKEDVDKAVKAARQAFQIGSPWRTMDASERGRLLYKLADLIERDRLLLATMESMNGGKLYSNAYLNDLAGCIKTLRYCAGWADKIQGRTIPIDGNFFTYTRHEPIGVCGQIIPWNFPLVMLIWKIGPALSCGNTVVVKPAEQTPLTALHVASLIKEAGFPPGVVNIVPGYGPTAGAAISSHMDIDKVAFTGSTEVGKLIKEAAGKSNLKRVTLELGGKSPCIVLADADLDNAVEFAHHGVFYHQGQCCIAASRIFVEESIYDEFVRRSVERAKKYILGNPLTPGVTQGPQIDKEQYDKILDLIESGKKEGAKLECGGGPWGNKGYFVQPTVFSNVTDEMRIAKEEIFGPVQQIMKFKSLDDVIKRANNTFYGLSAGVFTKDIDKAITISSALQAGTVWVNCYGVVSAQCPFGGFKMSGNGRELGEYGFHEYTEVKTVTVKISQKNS
HPGD inh – HPGD (human) dehydrogenase inhibition. P15428. purified HPGD, NADH fluorescence kinetic, PGE2 substrate. Potency, µM, most hits filed as inhibitors. hit rate 4.3% among 150,000. AID 894; active = well fitted inhibition curve with a large enough effect, not every such curve was filed as active; inconclusive = small, poorly fitted or top-dose-only effect, or another doubt; inactive = no such curve, though single readings can be large or run the other way
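20 nM HPGD preincubated 15 min at room temperature with compound in 50 mM Tris-HCl pH 8, 0.01% Tween 20. Started with 1 mM NAD+ and 30 uM prostaglandin E2; NADH fluorescence (360/450 nm) read 5 times over 30-s intervals, last minus first.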
Luc counter – counter-screen: inhibitors of Kinase-Glo firefly luciferase; Potency, µM (series often up to 38.3 µM), actives largely listed as inhibitors; AID 1379; hit rate 0.28% among 200,000; Q27757; Kinase-Glo luciferase, ATP luminescence, 8 min; note: nearly all actives have a fitted effect of over 60% in size
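Compounds were added to a substrate mix at pH 7.2 (50 mM imidazole, 10 uM ATP, within the enzyme's linear range), followed by Kinase-Glo detection reagent; luminescence was measured after 8 minutes at ambient temperature.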
Of the large screens only hits and unclear results are named; the others gave an inactive call; ! = not confirmed by another sample. Sampled rows, rich in hits. Any-hit rate of the full collection: about 9%. Unless noted, calls come from the whole dose curve; as a rule, active = well fitted curve in the direction sought with a large enough effect; inconclusive = small, poorly fitted or top-dose-only effect, or another doubt; inactive = no such curve, though single readings can be large; an effect the other way counts as inactive or inconclusive.

c1ccc2c(c1)CCN2CCN1CCc2ccccc21	ALDH1A1 inh 39.8µM
CC1CN(C(=O)COC(=O)c2ccc(NC(=O)CC#N)cc2)CC(C)O1 (stereo not given)	ALDH1A1 inh 6.3µM (no result: HPGD inh)
O=C1CC(c2cccs2)Cc2nc(NCC3CCCO3)ncc21 (stereo not given)	LMNA splice mod inconclusive
CC(=O)Nc1ccc(NC(=O)CSc2ccc(C)cc2)cc1	none
COC(=O)CC1c2ccccc2C=C(C)N1C(=O)OC (stereo not given)	none
CCN=C1SC(CC(=O)NCCc2ccc(OC)c(OC)c2)C(=O)N1CC (stereo not given)	ALDH1A1 inh 20µM
COc1ccc(-c2csc(N(CCc3ccc(OC)c(OC)c3)C(=O)COc3ccccc3)n2)cc1	ALDH1A1 inh inconclusive
Cc1nn(-c2ccccc2)c(/N=C/c2ccc(O)cc2)c1-c1ccccc1	none
CN(C)S(=O)(=O)c1cccc(NC(=O)c2cc3ccccc3o2)c1	LMNA splice mod inconclusive, ALDH1A1 inh inconclusive
S=C(NC1CCCCC1)NC1CCCCC1	ALDH1A1 inh inconclusive (no result: LMNA splice mod, Luc counter)
O=C1CCCC/C1=C\Nc1ccc(O)cc1	ALDH1A1 inh 14µM
CC(C)(Oc1ccc(-c2cccc3ccccc23)cc1)C(=O)O	none (no result: LMNA splice mod)
CC(C)(C)c1ccc(C(=O)CC(Sc2ccc(Cl)cc2)C(=O)O)cc1 (stereo not given)	LMNA splice mod inconclusive, ALDH1A1 inh 2.5µM (no result: HPGD inh)
CC(C)O/C(=N\S(=O)(=O)c1ccc(Cl)cc1)c1ccccc1	none
CCc1nn2cc(C(=O)c3ccccc3O)cnc2c1-c1ccc(F)cc1	LMNA splice mod inconclusive, ALDH1A1 inh inconclusive, HPGD inh 15.8µM
CCN1CCN(C2=NC(=O)/C(=C/c3ccc(C)o3)S2)CC1	ALDH1A1 inh 20µM
Cc1cc(C)c(C#N)c(SCC(=O)N2CCCCC2)n1	ALDH1A1 inh 12.6µM
COc1ccc(C(=O)COC(=O)CNC(=O)C2CCCCC2)c(OC)c1	ALDH1A1 inh inconclusive, HPGD inh 25.1µM
COc1ccc(-c2cn3nc(N4CCCC(C(=O)Nc5ccccc5F)C4)sc3n2)cc1 (stereo not given)	none (no result: IMPase Li inh, ALDH1A1 inh, HPGD inh, Luc counter)
CC(=O)c1ccc(NC(=S)Nc2cccc(S(=O)(=O)Nc3c(C)n(C)n(-c4ccccc4)c3=O)c2)cc1	ALDH1A1 inh 25µM (no result: HPGD inh)
CCCC(=O)c1ccc(N2CCC(C)CC2)c(F)c1	HPGD inh 14.1µM
COc1ccc(Cl)cc1NS(=O)(=O)c1ccc(S(=O)(=O)N2CCCC2)cc1	LMNA splice mod inconclusive, ALDH1A1 inh 28µM
COCc1[nH]nc2c1C(c1cccc(OC)c1)C(C#N)=C(N)O2 (stereo not given)	ALDH1A1 inh 28µM
CC(=O)Nc1ccc(S(=O)(=O)N[C@H](C(=O)O)C(C)C)cc1	ALDH1A1 inh 10µM
NS(=O)(=O)c1ccc(Cl)c(S(N)(=O)=O)c1	none (no result: IMPase Li inh, ALDH1A1 inh, HPGD inh, Luc counter)
COc1cccc(NC(=O)CSc2cc(C)[nH]c(=O)n2)c1	none (no result: IMPase Li inh, ALDH1A1 inh, HPGD inh, Luc counter)
CCCS(=O)(=O)c1c(S(=O)(=O)CCC)c2ccc(C(N)=O)cn2c1C(=O)c1ccc(OC)cc1	ALDH1A1 inh inconclusive (no result: LMNA splice mod, HPGD inh)
CC1(C)C(O)C=C[C@@]2(C)C1CC(=O)O[C@@]1(C)C3=CC(=O)OC(c4ccoc4)[C@]3(C)CCC21 (stereo not given in full)	ALDH1A1 inh 22µM (no result: LMNA splice mod)
CC(=O)Oc1ccc(/C=C/C(=O)CC2OC(Oc3cc(OC(C)=O)c4c(c3)O[C@@H](c3ccc(OC(C)=O)cc3)CC4=O)C(OC(C)=O)C(OC(C)=O)C2OC(C)=O)cc1 (stereo not given in full)	none (no result: LMNA splice mod)
COc1ccc(Cl)cc1NC(=O)NCc1ccco1	none (no result: IMPase Li inh, LMNA splice mod, HPGD inh, Luc counter)
CCOc1ccccc1NC(=S)NC(=O)CCCOc1ccc(Cl)cc1Cl	LMNA splice mod inconclusive, ALDH1A1 inh 11µM
COc1ccc(OC)c(NC(=O)c2nc(-c3ccccc3)oc2C)c1	LMNA splice mod inconclusive, ALDH1A1 inh inconclusive (no result: HPGD inh)
CC1(C)S[C@@H]2[C@H](NC(=O)[C@@H](N)c3ccccc3)C(=O)N2[C@H]1C(=O)O[C@H]1OC(=O)c2ccccc21	LMNA splice mod inconclusive, ALDH1A1 inh 2.82µM, HPGD inh inconclusive
[C-]#[N+]/C(C#N)=C\c1cc(C(C)(C)C)c(O)c(C(C)(C)C)c1	none (no result: LMNA splice mod)
Clc1ccccc1-c1nn2c(Cn3cnc4ccccc43)nnc2s1	ALDH1A1 inh 20µM, HPGD inh 14µM
COc1ccc(S(=O)(=O)N(C(C)=O)c2ccc3oc(=O)sc3c2)cc1	LMNA splice mod inconclusive, ALDH1A1 inh inconclusive, HPGD inh 20µM
O=C(CSCc1c(Cl)cccc1Cl)Nc1nccs1	HPGD inh 20µM

From PubChem
